Inconclusive results are not listed. A number with no mark means an inactive call. The source made the active and inactive calls. Unless noted, calls follow the shape of the full dose curve.

Assay [1] in a line: qHTS for Inhibitors of the Functional Ribonucleoprotein Complex (vRNP) of Lassa (LASV) Arenavirus: LASV Primary Screen - GLuc reporter signal (AID 1347082; calls by dose curve; tested in HEK293 reporter line; also: nearly all actives have a fitted effect of over 60% in size; as to activity change, negative = inhibition: series mostly up to about 57 µM). For orientation: qHTS replaces the single test concentration by a dilution series.
The nature of assay [2]: qHTS for Inhibitors of the Functional Ribonucleoprotein Complex (vRNP) of Lassa (LASV) Arenavirus: Viability assay - alamar blue signal for LASV Primary Screen (AID 1347083; calls by dose curve; tested in HEK293 reporter line; also: nearly all actives have a fitted effect of over 80% in size; as to activity change, negative = reduced viability: series mostly up to about 57 µM).
Assay [3] in a line: qHTS for Inhibitors of the Functional Ribonucleoprotein Complex (vRNP) of Lymphocytic Choriomeningitis Arenaviruses (LCMV): Viability assay - alamar blue signal for LCMV Primary Screen (AID 1347085; calls by dose curve; tested in HEK293 reporter line; also: nearly all actives have a fitted effect of over 80% in size; as to activity change, negative = lower viability: series mostly up to about 57 µM).
The target of assay [4] is Nucleoprotein (Lymphocytic choriomeningitis virus (strain Armstrong)) (UniProt P09992). The assay is described as follows: qHTS for Inhibitors of the Functional Ribonucleoprotein Complex (vRNP) of Lymphocytic Choriomeningitis Arenaviruses (LCMV): LCMV Primary Screen - GLuc reporter signal (AID 1347086). Also: nearly all actives have a fitted effect of over 70% in size. As to activity change, negative = inhibition: series mostly up to about 57 µM.
Nucleoprotein (Lymphocytic choriomeningitis virus (strain Armstrong)), sequence (P09992 whole entry, looked up): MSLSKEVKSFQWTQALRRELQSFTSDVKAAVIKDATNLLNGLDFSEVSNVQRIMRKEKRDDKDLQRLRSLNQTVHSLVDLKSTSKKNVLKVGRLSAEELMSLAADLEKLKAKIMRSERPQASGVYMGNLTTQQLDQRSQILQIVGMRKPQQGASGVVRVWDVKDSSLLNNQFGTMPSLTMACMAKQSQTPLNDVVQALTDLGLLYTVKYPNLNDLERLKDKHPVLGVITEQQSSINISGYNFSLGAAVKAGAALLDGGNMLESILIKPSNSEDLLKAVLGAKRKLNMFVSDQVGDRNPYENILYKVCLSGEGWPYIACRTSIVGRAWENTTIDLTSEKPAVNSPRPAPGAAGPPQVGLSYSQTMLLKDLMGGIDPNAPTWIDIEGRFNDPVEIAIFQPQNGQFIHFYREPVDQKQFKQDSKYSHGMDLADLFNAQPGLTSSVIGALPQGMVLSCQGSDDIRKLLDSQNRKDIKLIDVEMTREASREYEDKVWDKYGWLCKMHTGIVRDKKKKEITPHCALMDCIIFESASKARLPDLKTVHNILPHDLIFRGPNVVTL
% is scaled to controls: 0 for no effect and ±100 for the full control effect; potency is read from the fitted curve at half-maximal effect.

Regarding `CC(C)(O)Cn1c(NC(=O)c2ccc(-c3cn[nH]c3)s2)nc2cc(CN3CCOCC3)ccc21`, the Potency was 3.43 µM (active) in assay [1], 3.43 µM (active) in assay [2], 4.32 µM (active) in assay [3] and 10.9 µM (active) in assay [4].
Consider `CC1=CC(=O)CCC1`, for which the Potency entry in assay [1], in assay [2], in assay [3] and in assay [4] was “inactive” throughout.
Take `COC1C(O)C(CO)OC1n1cnc2c(=O)[nH]c(N)nc21` (configuration not stated): the Potency entry in assay [1], in assay [2], in assay [3] and in assay [4] was “inactive” throughout.
For `CCCCCCCC(=O)C(C)C(=O)N(C)[C@H](Cc1ccc(OC)cc1)C(=O)N(C)[C@H](C(N)=O)C(C)C` (some centres not stated), the Potency entry in assay [1], in assay [2], in assay [3] and in assay [4] was “inactive” each time.
For the molecule `C[C@@]12CCC3[C@@](CCC4[C@@]3(C)CCC[C@@]4(C)C(=O)O)(CC1=O)C2` (some centres not stated), the Potency entry in assay [1], in assay [2], in assay [3] and in assay [4] was “inactive” in each case.
For the molecule `CC(C)=CCOc1ccc2ccc(=O)oc2c1`, the Potency entry in assay [1], in assay [2], in assay [3] and in assay [4] was “inactive” throughout.
Take `COc1ccc(CCNC(=O)/C=C\c2ccccc2)cc1OC`: the Potency entry in assay [1], in assay [2], in assay [3] and in assay [4] was “inactive” throughout.
Take `C=C[C@@H](C1=CC(=O)C(OC)=C(OC)C1=O)c1ccccc1`: the Potency result in assay [1], in assay [2], in assay [3] and in assay [4] was “inactive” each time.
For `C=CC[C@]12C=C(OC)C(=O)C=C1O[C@@H](c1ccc3c(c1)OCO3)[C@H]2C`, the Potency result in assay [1], in assay [2], in assay [3] and in assay [4] was “inactive” in each case.
Regarding `O=c1cc(-c2ccc(O)c(O)c2)oc2ccccc12`, the Potency result in assay [1], in assay [2], in assay [3] and in assay [4] was “inactive” in each case.
Take `C=C(C)[C@@H](O)COc1c2ccoc2cc2oc(=O)ccc12`: the Potency result in assay [1], in assay [2], in assay [3] and in assay [4] was “inactive” each time.
With `CN1CCC[C@H]1CCO[C@](C)(c1ccccc1)c1ccc(Cl)cc1`, the Potency entry in assay [1], in assay [2], in assay [3] and in assay [4] was “inactive” in each case.
Regarding `O=C1NC(=S)NC1=Cc1ccc(O)cc1`, the Potency result in assay [1], in assay [2], in assay [3] and in assay [4] was “inactive” in each case.
As to `COc1c2c(c(CCC(=O)O)c3c1C=CC(C)(C)O3)OC(C)(C)C=C2`, the Potency result in assay [1], in assay [2], in assay [3] and in assay [4] was “inactive” throughout.
Turning to `CC(C)=CCCC(C)CCOC=O` (configuration not stated), the Potency result in assay [1], in assay [2], in assay [3] and in assay [4] was “inactive” in each case.
Turning to `O=c1[nH]c(=O)n([C@H]2C[C@@H](O)[C@@H](CO)O2)cc1I`, the Potency result in assay [1], in assay [2], in assay [3] and in assay [4] was “inactive” throughout.
On to `CC(=O)NCC(=O)N1[C@H]2CC[C@H]1c1cc(Nc3ncc(C(F)(F)F)c(NC4CCC4)n3)ccc12`, for which the Potency entry in assay [1] and in assay [4] was “inactive” each time. Also, the figures for the Potency in assay [2] and in assay [3] were 3.43 µM (active) and 9.68 µM (active), respectively.
`O=c1cc(-c2ccc(O)cc2)oc2c([C@@H]3O[C@H](CO)[C@@H](O)[C@H](O)[C@H]3O)c(O)c([C@@H]3O[C@H](CO)[C@@H](O)[C@H](O)[C@H]3O)c(O)c12`: the Potency entry in assay [1], in assay [2], in assay [3] and in assay [4] was “inactive” each time.
Regarding `CCCCCCCCCCCCC(=O)CCCCC(=O)O`, the Potency result in assay [1], in assay [2], in assay [3] and in assay [4] was “inactive” in each case.
On to `CCCCC/C=C\C[C@@H]1O[C@H]1/C=C/C(O)C/C=C\CCCC(=O)O` (some centres not stated), for which the values for the activity change, negative = inhibition in assay [1] and in assay [4] were -3.16% [at 0.757 µM] and 7.04% [at 0.757 µM], respectively. For the same molecule, the activity change, negative = reduced viability in assay [2] was 11.9% [at 0.757 µM]. The activity change, negative = lower viability in assay [3] was 4.17% [at 0.757 µM].
`COc1cc(O)cc2c1[C@@H]1Oc3c(ccc(O)c3CC=C(C)C)[C@@H]1CO2`: the Potency result in assay [1], in assay [2], in assay [3] and in assay [4] was “inactive” each time.
For the molecule `O=C(Nc1ccc(Br)cc1)C(c1ccccc1)c1ccccc1`, the Potency entry in assay [1], in assay [2], in assay [3] and in assay [4] was “inactive” each time.
On to `CC(C=O)Cc1ccc(C(C)C)cc1` (configuration not stated), for which the Potency entry in assay [1], in assay [2], in assay [3] and in assay [4] was “inactive” throughout.
`Nc1nc2c(ncn2[C@@H]2O[C@H](COP(=O)(O)OP(=O)(O)OP(=O)(O)O)[C@@H](O)C2O)c(=O)[nH]1` (some centres not stated): the Potency result in assay [1], in assay [2], in assay [3] and in assay [4] was “inactive” each time.
For `CC(=O)O[C@H]1C[C@@H]2CC[C@@]1(C)C2(C)C`, the Potency entry in assay [1], in assay [2], in assay [3] and in assay [4] was “inactive” throughout.
In the case of `C[C@@H]1OC(O[C@H]2[C@H](Oc3cc(O)c4c(=O)c(O)c(-c5ccc(O)cc5)oc4c3)O[C@H](CO)[C@@H](O)[C@@H]2O)[C@H](O)[C@H](O)[C@H]1O` (some centres not stated), the Potency entry in assay [1], in assay [2], in assay [3] and in assay [4] was “inactive” each time.
Turning to `COc1cc2c3c(c1OC)-c1cc(O)ccc1CC3NCC2` (configuration not stated), the Potency entry in assay [1], in assay [2], in assay [3] and in assay [4] was “inactive” in each case.
With `CC[C@H]1O[C@]2(CC[C@@H]1C)C[C@@H]1C[C@@H](C/C=C(\C)C[C@@H](C)/C=C/C=C3\CO[C@@H]4[C@H](O)C(C)=C[C@@H](C(=O)O1)[C@]34O)O2`, the Potency result in assay [1], in assay [2], in assay [3] and in assay [4] was “inactive” each time.
As to `CC1=CC2=C(C=O)C(=O)C(C)(O)C(O)C2=CO1` (configuration not stated), the Potency result in assay [1], in assay [2], in assay [3] and in assay [4] was “inactive” each time.
For `CC(=O)O[C@H]1C(=O)[C@@]2(C)C([C@H](OC(=O)c3ccccc3)[C@]3(O)C[C@H](OC(=O)[C@H](O)[C@@H](NC(=O)c4ccccc4)c4ccccc4)C(C)=C1C3(C)C)[C@]1(OC(C)=O)CO[C@@H]1C[C@H]2O` (some centres not stated), the Potency result in assay [1], in assay [2], in assay [3] and in assay [4] was “inactive” in each case.
For the molecule `CC1OC(Oc2ccc3ccc(=O)oc3c2-c2c(O)ccc3cc(Oc4ccc5ccc(=O)oc5c4)c(=O)oc23)C(O)C(O)C1O` (configuration not stated), the Potency result in assay [1], in assay [2], in assay [3] and in assay [4] was “inactive” each time.
As to `Cc1ccnc(N)c1`, the Potency entry in assay [1], in assay [2], in assay [3] and in assay [4] was “inactive” throughout.
As for `CC(C)(O)[C@H](O)COc1c2occc2cc2ccc(=O)oc12`, the Potency entry in assay [1], in assay [2], in assay [3] and in assay [4] was “inactive” in each case.

The values are drawn from PubChem BioAssay (NCATS).
